Consider 29 compounds from ChEMBL document CHEMBL1157539, “Thousands of chemical starting points for antimalarial lead identification” (Nature, 2010).

Holding throughout (assay type): functional
Experiment [1] concerns Plasmodium falciparum. Nature of the experiment: GSK_TCMDC: Inhibition of Plasmodium falciparum 3D7 in whole red blood cells, using parasite LDH activity as an index of growth. Test compounds present at 2uM.
For experiment [2], the system named is Plasmodium falciparum. As to the kind of experiment: GSK_TCMDC: Inhibition of Plasmodium falciparum Dd2 in whole red blood cells, using parasite LDH activity as an index of growth. Test compounds present at 2uM.
The subject of experiment [3] is HepG2. As to the kind of experiment: GSK_TCMDC: Percent inhibition of human HepG2 cell line. Test compounds present at 10uM.

With `CCN(CC)CC(O)c1cc(-c2ccc(OC)cc2)nc2cc(Cl)ccc12.Cl` (configuration not stated), the Inhibition in experiment [1] is listed as 99%; in experiment [2], 98%; in experiment [3], 12%.

As for `Cc1nn(CC(O)Cn2c3ccc(Br)cc3c3cc(Br)ccc32)c(C)c1Br` (configuration not stated), the Inhibition was determined as 98% in experiment [1], 81% in experiment [2] and 4% in experiment [3].

Turning to `O=[N+]([O-])c1ccc(N2CCCN(C(=S)Nc3ccc(F)cc3Br)CC2)nc1`, the Inhibition in experiment [1] is given as 100%; in experiment [2], 99%; in experiment [3], 4%.

Regarding `Nc1c(-c2ccc(C(=O)NCCNCc3ccccc3)cc2)cnn1-c1ccc(C(F)(F)F)cc1.O=C(O)C(F)(F)F`, the figures for the Inhibition in experiment [1], in experiment [2] and in experiment [3] were 85%, 2% and 23%, respectively.

`c1csc(-c2nc(N3CCCC3)ncc2-c2ccsc2)n1`: the Inhibition in experiment [1] worked out at 89%; in experiment [2], 75%; in experiment [3], 1%.

On to `COc1ccccc1N1CCN(CCCCNC(=O)c2ccc(NC(=O)c3ccc(OC(F)(F)F)cc3)cc2)CC1.Cl`, for which the Inhibition in experiment [1] worked out at 100%; in experiment [2], 39%; in experiment [3], 29%.

For `Cc1cc(Nc2cccc(C#N)c2)nc(Nc2ccccc2C)n1`, the Inhibition was 95% in experiment [1], 46% in experiment [2] and 10% in experiment [3].

For `Cc1cccc2nc(-c3cccc(-c4cccc(NC(=O)CN5CCN(C)CC5)c4)c3)[nH]c12`, the results for the Inhibition in experiment [1], in experiment [2] and in experiment [3] were 100%, 99% and 76%, respectively.

As for `CNCCNCc1ccc(-c2ccc(-c3nc4cccc(C)c4[nH]3)cc2)cc1.O=C(O)C(F)(F)F`, the figures for the Inhibition in experiment [1], in experiment [2] and in experiment [3] were 96%, 79% and 19%, respectively.

`CN(C)C(CNC(=O)c1cc(-c2ccncc2)c(-c2ccc(NC(=O)Nc3cccc(Cl)c3)cc2)o1)c1ccccc1.O=C(O)C(F)(F)F` (configuration not stated): the Inhibition worked out at 100% in experiment [1], 100% in experiment [2] and 12% in experiment [3].

Regarding `O=C(Nc1ccc(Oc2ccccc2)cc1)N[C@H]1CCN(Cc2ccc(OCCCN3CCCCC3)cc2)C1`, the Inhibition was found to be 100% in experiment [1], 6% in experiment [2] and 13% in experiment [3].

On to `COc1cc2c(c(Cl)c1OC)CCN(Cc1ccccc1)CC2c1ccc(C(N)=O)cc1` (configuration not stated), for which the Inhibition in experiment [1] stood at 97%; in experiment [2] it was 60%; in experiment [3] it was 7%.

Take `Oc1cc(Nc2ccnc3cc(I)ccc23)ccc1F`: the Inhibition in experiment [1] amounted to 99%; in experiment [2] it was 99%; in experiment [3], 0%.

`Cl.NC[C@H](CC1CCCCC1)NC(=O)c1ccc(-c2ccnc3[nH]ccc23)s1`: the Inhibition in experiment [1] is 98%; in experiment [2] it was 4%; in experiment [3], 39%.

`FC(F)(F)c1ccc(NC(=S)N2CCC(CCN3CCC(c4c[nH]c5ccccc45)CC3)CC2)cc1`: the values for the Inhibition in experiment [1], in experiment [2] and in experiment [3] were 98%, 37% and 44%, respectively.

Regarding `CCCCCCNC(=O)C1Cc2c([nH]c3ccc(C)cc23)C2(CCN(Cc3ccccc3)CC2)N1` (configuration not stated), the values for the Inhibition in experiment [1], in experiment [2] and in experiment [3] were 84%, 25% and 25%, respectively.

In the case of `CS(=O)(=O)c1cccc(-c2cnc(N)c3cc(-c4ccc(F)cc4)ccc23)c1`, the figures for the Inhibition in experiment [1], in experiment [2] and in experiment [3] were 91%, 33% and 28%, respectively.

With `Cc1cc(=NN=Cc2ccccc2Cl)c2ccccc2[nH]1`, the values for the Inhibition in experiment [1], in experiment [2] and in experiment [3] were 100%, 30% and 0%, respectively.

With `CCCc1cc(C(=O)N[C@@H](Cc2ccccc2)[C@H](O)CNC(C)C)c(F)c(N2CCCC2=O)c1`, the Inhibition in experiment [1] is given as 90%; in experiment [2], 22%; in experiment [3] it was 0%.

With `O=C(Nc1cccc(OCc2ccccc2)c1)c1ccc(CN2CCC(Cc3ccccc3)CC2)cc1`, the results for the Inhibition in experiment [1], in experiment [2] and in experiment [3] were 100%, 27% and 41%, respectively.

Regarding `COc1ccc2cc(-c3nc(-c4c(Cl)cccc4Cl)[nH]c3-c3ccnc(NCCCN4CCCCC4C)c3)ccc2c1.O=C(O)C(F)(F)F` (configuration not stated), the Inhibition in experiment [1] stood at 94%; in experiment [2] it was 86%; in experiment [3], 19%.

As for `Cc1ccccc1CNC(=O)Nc1cccc(-c2csc(NC(=N)N)n2)c1`, the Inhibition in experiment [1] came out at 99%; in experiment [2] it was 14%; in experiment [3], 2%.

Turning to `COc1ccc(N2CCN(CCCCNC(=O)c3ccc(NC(=O)c4cc(C(F)(F)F)cc(C(F)(F)F)c4)cc3)CC2)c(OC)c1`, the values for the Inhibition in experiment [1], in experiment [2] and in experiment [3] were 100%, 99% and 30%, respectively.

Regarding `O=C(O)C1Cc2c([nH]c3ccccc23)C(c2ccc(Cl)cc2Cl)N1` (configuration not stated), the Inhibition in experiment [1] was found to be 91%; in experiment [2] it was 100%; in experiment [3] it was 7%.

As to `O=C(Nc1ccc(Cl)c(Cl)c1)N(Cc1ccccc1Br)C1CCNCC1`, the Inhibition in experiment [1] stood at 96%; in experiment [2], 8%; in experiment [3], 13%.

In the case of `C[C@H](CNc1ccnc(Nc2ccc3[nH]c(=O)[nH]c3c2)n1)c1ccccc1`, the values for the Inhibition in experiment [1], in experiment [2] and in experiment [3] were 99%, 2% and 50%, respectively.

`COc1ccccc1NC(=S)N/N=C/c1ccc(O)cc1O`: the Inhibition in experiment [1] was found to be 89%; in experiment [2], 80%; in experiment [3], 35%.

Turning to `CCOc1c(CNCCCNc2cc(O)c3ccccc3n2)cc(Br)cc1OC`, the Inhibition amounted to 80% in experiment [1], 18% in experiment [2] and 10% in experiment [3].

`CC(=O)N1CCC(C(=O)Nc2ccc(-c3cccc(-c4nc5cc(C(F)(F)F)ccc5[nH]4)c3)cc2)CC1`: the Inhibition is recorded as 88% in experiment [1], 33% in experiment [2] and 82% in experiment [3].
